Test systems include SR leukemia; RPMI-8226 leukemia; OVCAR-8 ovarian; OVCAR-5 ovarian; OVCAR-4 ovarian; SK-OV-3 ovarian; IGROV1 ovarian; OVCAR-3 ovarian; HS 578T breast; NCI/ADR-RES ovarian.
What all share (assay): NCI-60 one-dose screen, 48 h (100 = growth as untreated, 0 = no growth, -100 = all killed)
Holding throughout (details): 10 µM unless noted

This is an account of results in PubChem BioAssay (NCI).

About 83,000 compounds went through this panel and 20% of them were active in at least one assay; those are over-represented in the sample as a whole.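 Single-concentration screen, 48 h exposure, 96-well plates. Endpoint: percent growth. Below 10 = active.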 Unmarked numbers belong to inactive results. Calls of active or inactive are those of the source.

Take `COc1ccc(-c2cnc(SCC(=O)Nc3ccc(-c4nc5ccccc5s4)cc3)n2-c2ccc(OC)cc2)cc1`: the growth in the test on SR leukemia is 99.5%; in the test on RPMI-8226 leukemia, 113%; in the test on OVCAR-8 ovarian, 105%; with OVCAR-5 ovarian it was 99%; in the test on OVCAR-4 ovarian, 111%; in the test on SK-OV-3 ovarian, 111%. The values for the growth in the test on IGROV1 ovarian, with OVCAR-3 ovarian and in the test on HS 578T breast were 91.5%, 109% and 105%, respectively.
On to `C[C@@H]1[C@H]2[C@H](C=C3[C@@H]4CC[C@H]5Cc6nc7c(nc6C[C@]5(C)[C@H]4C[C@@H](O)[C@@]32C)C[C@@H]2CC[C@H]3C4=C[C@@H]5O[C@@]6(CC[C@](C)(CO)O6)[C@@H](C)[C@@]5(O)[C@@]4(C)[C@H](O)C[C@@H]3[C@@]2(C)C7)O[C@]12CCC(C)(C)O2`, for which the growth with SR leukemia was 2.45% (active); with RPMI-8226 leukemia, -29.9% (active); in the test with OVCAR-8 ovarian, 50.9%; in the test with OVCAR-5 ovarian it was 8.43% (active); with OVCAR-4 ovarian it was 55.5%; in the test on SK-OV-3 ovarian it was 9.45% (active). Besides, the growth in the test with IGROV1 ovarian is 38.6%; in the test on OVCAR-3 ovarian, 50%; with HS 578T breast, -4.77% (active).
Consider `O=C1C(=O)/C(=C/c2ccccc2)CCCCCC/C1=C/c1ccccc1`, for which the growth in the test on SR leukemia was -13.5% (active); in the test with RPMI-8226 leukemia, -33.5% (active); with OVCAR-8 ovarian, 29.9%; in the test with OVCAR-5 ovarian it was 114%; with OVCAR-4 ovarian, 60.9%; in the test on SK-OV-3 ovarian, 98.2%. The growth with IGROV1 ovarian is 5% (active); in the test on OVCAR-3 ovarian it was 21%; in the test on HS 578T breast, 81.4%; in the test on NCI/ADR-RES ovarian it was 80.1%.
Take `COc1ccc(OC)c2c1CCC1(C2)NC(=O)NC1=O` (configuration not stated): the growth with SR leukemia is 102%; with RPMI-8226 leukemia, 102%; with OVCAR-8 ovarian, 97.8%; in the test on OVCAR-5 ovarian it was 101%; in the test on OVCAR-4 ovarian, 101%; with SK-OV-3 ovarian it was 102%. The growth in the test with IGROV1 ovarian was 110%; with OVCAR-3 ovarian, 126%; in the test on HS 578T breast, 85.6%.
With `CC(NC(N)=S)c1ccccc1` (configuration not stated), the growth was 100% in the test on SR leukemia; 116% with RPMI-8226 leukemia; 106% with OVCAR-8 ovarian; 97.5% in the test on OVCAR-5 ovarian; 106% in the test with OVCAR-4 ovarian; 99.3% in the test on SK-OV-3 ovarian. Moreover, the growth in the test with IGROV1 ovarian is 110%; in the test with OVCAR-3 ovarian, 111%; in the test on HS 578T breast, 98.9%; in the test on NCI/ADR-RES ovarian it was 106%.
With `CCc1nn2c(-c3ccc(Cl)cc3C)c(-c3cc(OC)c(OC)c(OC)c3)nc2s1`, the growth in the test on SR leukemia was 48.3%; with RPMI-8226 leukemia, 63.8%; with OVCAR-8 ovarian, 103%; with OVCAR-5 ovarian it was 92.9%; in the test with OVCAR-4 ovarian, 54%; in the test on SK-OV-3 ovarian it was 94.5%. The growth in the test with IGROV1 ovarian was 73.1%; in the test with OVCAR-3 ovarian it was 72.6%; in the test with HS 578T breast, 48.5%; with NCI/ADR-RES ovarian, 78.3%.
In the case of `CC(C)C[C@H](NC(=O)/C=C/Cn1ccc2ccccc2c1=O)B(O)O`, the growth is 9.14% (active) in the test on SR leukemia; 11.1% with RPMI-8226 leukemia; 86.8% with OVCAR-8 ovarian; 47.2% in the test with OVCAR-5 ovarian; 89.3% with OVCAR-4 ovarian; 69.2% with SK-OV-3 ovarian. The values for the growth in the test on IGROV1 ovarian, in the test with OVCAR-3 ovarian and in the test with HS 578T breast were 77%, 0.848% (active) and 43.8%, respectively.
With `CCOC(=O)/C=C1/SC(=Nc2ccc(C#N)cc2)N(Cc2ccco2)C1=O`, the growth is 0.973% (active) in the test with SR leukemia; -33.8% (active) with RPMI-8226 leukemia; 54.2% in the test with OVCAR-8 ovarian; 37.4% in the test on OVCAR-5 ovarian; 51.2% in the test with OVCAR-4 ovarian; 91.7% in the test with SK-OV-3 ovarian. The growth in the test on IGROV1 ovarian is 26.3%; in the test with OVCAR-3 ovarian, 17.9%; in the test on HS 578T breast, 65.4%; in the test on NCI/ADR-RES ovarian it was 40.9%.
In the case of `Cc1onc(-c2ccccc2Cl)c1C(=O)N[C@@H]1C(=O)N2[C@@H]1SC(C)(C)[C@@H]2C(=O)O`, the growth in the test on SR leukemia was 91.6%; in the test with RPMI-8226 leukemia, 95.4%; with OVCAR-8 ovarian, 106%; in the test on OVCAR-5 ovarian, 115%; with OVCAR-4 ovarian it was 110%; in the test on SK-OV-3 ovarian it was 104%. Moreover, the growth in the test with IGROV1 ovarian was 101%; in the test on OVCAR-3 ovarian, 118%; with HS 578T breast, 114%; in the test with NCI/ADR-RES ovarian, 109%.
As for `COc1ccc(CCN2C(=O)CCC3=C2CCCC3=O)cc1OC`, the growth in the test with SR leukemia was 101%; in the test with RPMI-8226 leukemia, 98.1%; in the test with OVCAR-8 ovarian, 102%; in the test with OVCAR-5 ovarian, 104%; in the test on OVCAR-4 ovarian it was 102%; in the test with SK-OV-3 ovarian it was 100%. Further, the figures for the growth with IGROV1 ovarian, in the test with OVCAR-3 ovarian and in the test on HS 578T breast were 108%, 120% and 94.6%, respectively.
On to `N#Cc1ccc(-c2csc(Nc3ccc4nc5n(c(=O)c4c3)CCC5)n2)cc1`, for which the growth was 93.6% in the test on SR leukemia; 109% in the test on RPMI-8226 leukemia; 106% in the test with OVCAR-8 ovarian; 103% with OVCAR-5 ovarian; 109% in the test on OVCAR-4 ovarian; 176% in the test on SK-OV-3 ovarian. Besides, the values for the growth in the test with IGROV1 ovarian, in the test on OVCAR-3 ovarian and in the test on HS 578T breast were 107%, 116% and 115%, respectively.
As for `CC1(C)CC2(C)CC(=O)C1C(C(=O)O)C2C(=O)O` (configuration not stated), the growth was 90% with SR leukemia; 106% with RPMI-8226 leukemia; 102% in the test with OVCAR-8 ovarian; 98.3% with OVCAR-5 ovarian; 109% in the test with OVCAR-4 ovarian; 101% with SK-OV-3 ovarian. Moreover, the growth is 109% in the test with IGROV1 ovarian, 105% with OVCAR-3 ovarian, 102% with HS 578T breast and 113% in the test with NCI/ADR-RES ovarian.
`OCCCc1n(Cc2ccc3ccccc3c2)c2ccccc2[n+]1Cc1ccc2ccccc2c1`: the growth in the test on SR leukemia is -30.9% (active); with RPMI-8226 leukemia it was 2.19% (active); with OVCAR-8 ovarian, 15.2%; in the test on OVCAR-5 ovarian, 31%; in the test with OVCAR-4 ovarian, 22.3%; in the test with SK-OV-3 ovarian it was 62.2%. Besides, the growth in the test with IGROV1 ovarian is -42.2% (active); in the test on OVCAR-3 ovarian, 0.774% (active).
As to `O=c1c2ccccc2c2nccn2c2cc(Cl)ccc12`, the growth in the test on SR leukemia was 11%; with RPMI-8226 leukemia, 64.8%; with OVCAR-8 ovarian it was 75.3%; with OVCAR-5 ovarian it was 53.2%; in the test with OVCAR-4 ovarian, 81.5%; in the test with SK-OV-3 ovarian, 113%. In addition, the growth in the test with IGROV1 ovarian was 61.7%; in the test with OVCAR-3 ovarian it was 99.1%; in the test with HS 578T breast it was 77.1%; with NCI/ADR-RES ovarian, 57.5%.
